Most compounds without a hit are left out; they make up all but 3.2% or so of the library.
A3G deaminase: APOBEC3G (human) deaminase inhibition. recombinant A3G, ssDNA deamination FAM/TAMRA fluorescence. inhibition, % at 20 µM. 0.28% of 330,000 active. AID 493012;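 active means inhibition of at least 40% at 20 µM, with no more than 30% in the related APOBEC3A deaminase screen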
Target sequence (Q9HC16 whole entry, looked up): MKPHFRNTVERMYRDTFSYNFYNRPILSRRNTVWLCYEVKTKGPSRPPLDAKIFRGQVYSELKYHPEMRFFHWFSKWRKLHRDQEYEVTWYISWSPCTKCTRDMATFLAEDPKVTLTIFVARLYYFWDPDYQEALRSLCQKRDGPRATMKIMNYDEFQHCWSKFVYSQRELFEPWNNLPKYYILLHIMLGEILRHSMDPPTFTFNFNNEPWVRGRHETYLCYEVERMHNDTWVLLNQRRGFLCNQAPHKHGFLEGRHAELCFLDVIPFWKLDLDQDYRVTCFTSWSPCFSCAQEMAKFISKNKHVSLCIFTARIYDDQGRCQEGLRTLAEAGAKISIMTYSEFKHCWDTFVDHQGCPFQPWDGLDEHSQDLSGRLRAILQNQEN
NTR1 agonist: agonists of human neurotensin receptor NTR1; AID 493036; NTR1-U2OS beta-arrestin-GFP spot imaging, agonist mode; 0.17% of 330,000 active; P30989; activation, % at 20 µM;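 active means activation at or above 40% of the spot to cytoplasm intensity ratio, with at least 20 cells analyzed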
AHR act: human AHR activation. AHR-responsive luciferase reporter cells, luminescence. activation, % at 5 µM. P35869. 2.5% of 320,000 active. AID 2796; in the data active means activation above about 47%
APOBEC3A inh: blocks human APOBEC3A ssDNA deamination; P31941; recombinant A3A, FAM/TAMRA ssDNA deamination fluorescence; inhibition, % at 20 µM; 0.41% of 330,000 active;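 active means at least 40% inhibition at 20 µM here, with at most 30% in a related deaminase screen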
Target sequence (P31941 whole entry, looked up): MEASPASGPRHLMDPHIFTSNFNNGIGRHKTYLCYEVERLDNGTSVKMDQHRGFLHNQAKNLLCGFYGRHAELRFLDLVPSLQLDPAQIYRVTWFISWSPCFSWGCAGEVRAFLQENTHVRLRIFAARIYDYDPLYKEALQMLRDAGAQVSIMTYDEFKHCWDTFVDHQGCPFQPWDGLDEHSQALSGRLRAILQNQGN
Numbers stand for hits.

Screening O=Nc1c2nc3ccccc3n(O)c-2c2ccccc12 returned A3G deaminase inactive, NTR1 agonist inactive, AHR act 101 and APOBEC3A inh inactive.
Screening C/C(CCc1oc2ccc(Br)cc2c1-c1ccc(C)o1)=N/O returned A3G deaminase inactive, NTR1 agonist inactive, AHR act 56.4 and APOBEC3A inh inactive.
`Oc1[nH]c2ccccc2c1C1=NCCCCC1` gave A3G deaminase inactive, NTR1 agonist inactive, AHR act 62 and APOBEC3A inh inactive.
Screening Cc1c(C(=O)N2CCOCC2)sc(NC(=O)CCl)c1C#N returned A3G deaminase inactive, NTR1 agonist inactive, AHR act inactive and APOBEC3A inh inactive.
Screening CCOc1ccc(/C=N/NC(=O)Nc2ccccc2)cc1 returned A3G deaminase inactive, NTR1 agonist inactive, AHR act 61 and APOBEC3A inh inactive.
`COc1ccc(C(=O)Nc2ccc3cn[nH]c3c2)c(OC)c1` gave A3G deaminase inactive, NTR1 agonist inactive, AHR act 56 and APOBEC3A inh inactive.
`COc1cc(OC)cc(C(=O)Nc2ccc(N3CCN(C(=O)c4cccs4)CC3)cc2)c1` gave A3G deaminase inactive, NTR1 agonist inactive, AHR act 53 and APOBEC3A inh inactive.
Cc1ccc(C(=O)Nc2ccc3ccccc3n2)cc1 was read as A3G deaminase inactive, NTR1 agonist inactive, AHR act inactive and APOBEC3A inh inactive.
Screening COc1cc(O)oc1C=Nc1ccc(C(F)(F)F)cc1 returned A3G deaminase inactive, NTR1 agonist inactive, AHR act 54 and APOBEC3A inh inactive.
For O=C(NCC(=O)N(c1cccnc1)C(C(=O)NC1CCCC1)c1ccccc1F)c1ccco1 (stereo not drawn) the results were A3G deaminase inactive, NTR1 agonist inactive, AHR act inactive and APOBEC3A inh inactive.
`O=C(CN1C(=O)NC2(CCCc3ccccc32)C1=O)NCC(F)(F)F` (stereo not drawn) gave A3G deaminase inactive, NTR1 agonist inactive, AHR act inactive and APOBEC3A inh inactive.
`Cc1ccc(C2=C/C(=C/c3cccnc3)C(=O)O2)c(C)c1` gave A3G deaminase inactive, NTR1 agonist inactive, AHR act inactive and APOBEC3A inh inactive.
Screening Cn1cnnc1SCC(=O)c1c[nH]c2ccccc12 returned A3G deaminase inactive, NTR1 agonist inactive, AHR act 67 and APOBEC3A inh inactive.
COc1cc2cc(-c3ccc(O)cc3O)nc(C)c2cc1OC was read as A3G deaminase inactive, NTR1 agonist inactive, AHR act 48.1 and APOBEC3A inh inactive.
Screening COc1ccc(-c2sc3cc4c(cc3c2C#CC2(N)CCCCC2)OCO4)cc1 returned A3G deaminase inactive, NTR1 agonist inactive, AHR act 66 and APOBEC3A inh inactive.
Screening O=C1c2ccccc2C(=O)N1CCc1ccccc1 returned A3G deaminase inactive, NTR1 agonist inactive, AHR act 60 and APOBEC3A inh inactive.
Screening O=C(Nc1cccnc1)Nc1cccc([N+](=O)[O-])c1 returned A3G deaminase inactive, NTR1 agonist inactive, AHR act 76.7 and APOBEC3A inh inactive.
C=CCn1c(SCC(=O)N(C)CC(=O)Nc2ccc(C)cc2)nnc1-c1ccncc1 was read as A3G deaminase inactive, NTR1 agonist inactive, AHR act inactive and APOBEC3A inh inactive.
Screening Cc1cccc(N(C)S(=O)(=O)c2nnc(NC(=O)c3ccco3)s2)c1 returned A3G deaminase inactive, NTR1 agonist inactive, AHR act inactive and APOBEC3A inh inactive.
For N/C(=N\c1nc2ccccc2o1)NC(=O)c1ccc(Cl)cc1 the results were A3G deaminase inactive, NTR1 agonist inactive, AHR act 68 and APOBEC3A inh inactive.
For CNc1ncc(Cc2ccccc2)s1 the results were A3G deaminase inactive, NTR1 agonist inactive, AHR act inactive and APOBEC3A inh inactive.
`CCOc1ccccc1NC(=O)CC1Nc2ccccc2NC1=O` (stereo not drawn) gave A3G deaminase inactive, NTR1 agonist inactive, AHR act 78 and APOBEC3A inh inactive.
For O=C(NNC(=O)c1ccc2nonc2c1)Nc1ccc(Cl)cc1 the results were A3G deaminase inactive, NTR1 agonist inactive, AHR act 77 and APOBEC3A inh inactive.
`COc1nnc(-c2ccc(N3CCCCC3)c(N)c2)c2ccccc12` gave A3G deaminase inactive, NTR1 agonist inactive, AHR act 64 and APOBEC3A inh inactive.
COc1cccc(N2CCN(c3ncnc4c3[nH]c3ccc(F)cc34)CC2C)c1 (stereo not drawn) was read as A3G deaminase inactive, NTR1 agonist inactive, AHR act inactive and APOBEC3A inh inactive.
COc1ccc(NC(=O)/C(C#N)=C/c2ccc(OCCN3CCOCC3)c(OC)c2)c(OC)c1 was read as A3G deaminase inactive, NTR1 agonist inactive, AHR act inactive and APOBEC3A inh inactive.
For CCc1cc(=O)oc2cc(OC(=O)c3ccco3)ccc12 the results were A3G deaminase inactive, NTR1 agonist inactive, AHR act inactive and APOBEC3A inh inactive.
COc1ccc(C(C#N)N2N=C(C)CC2c2ccccc2)cc1 (stereo not drawn) was read as A3G deaminase inactive, NTR1 agonist inactive, AHR act inactive and APOBEC3A inh inactive.
O=C(OCc1c(-c2ccccc2)ncc2ccccc12)c1ccccc1C(F)(F)F was read as A3G deaminase inactive, NTR1 agonist inactive, AHR act inactive and APOBEC3A inh inactive.
`O=C(Nc1cccc([N+](=O)[O-])c1)c1cnccn1` gave A3G deaminase inactive, NTR1 agonist inactive, AHR act inactive and APOBEC3A inh inactive.
Cc1oc2c(cc(NS(=O)(=O)c3ccc4c5c(cccc35)C(=O)N4)c3ccccc32)c1C(=O)OC(C)C was read as A3G deaminase inactive, NTR1 agonist inactive, AHR act 74 and APOBEC3A inh inactive.
COc1ccc(NC(=O)Nc2ccc(F)cc2F)c(C)c1 was read as A3G deaminase inactive, NTR1 agonist inactive, AHR act inactive and APOBEC3A inh inactive.
`CC(C)(C)c1ccc(O)c(N)c1` gave A3G deaminase inactive, NTR1 agonist inactive, AHR act 48.0 and APOBEC3A inh inactive.
For COc1ccc(CN=Cc2[nH]c3ccc(Br)c(Cl)c3c2O)cc1 the results were A3G deaminase inactive, NTR1 agonist inactive, AHR act 57 and APOBEC3A inh inactive.
O=c1oc2ccc3ccccc3c2cc1-c1nnc(-c2cccs2)o1 was read as A3G deaminase inactive, NTR1 agonist inactive, AHR act 52.3 and APOBEC3A inh inactive.
`C=C1C[C@H](O[C@@H]2O[C@H](CO)[C@@H](O)[C@H](O)[C@H]2O)[C@@H]2[C@H](OC(=O)[C@H]2C)[C@H]2[C@H](C)[C@H](O)C[C@@H]12` gave A3G deaminase inactive, NTR1 agonist inactive, AHR act inactive and APOBEC3A inh inactive.
COc1ccccc1NC(=O)CCc1nnc2ccc(N3CCC4(CC3)OCCO4)nn12 was read as A3G deaminase inactive, NTR1 agonist inactive, AHR act inactive and APOBEC3A inh inactive.
Screening C(=C\n1nnc2ccccc21)/c1ccc[nH]1 returned A3G deaminase inactive, NTR1 agonist inactive, AHR act inactive and APOBEC3A inh inactive.
`CC(C)Oc1ccc(CNC(=O)CC(c2ccccc2)c2cc(Cl)ccc2O)cc1` (stereo not drawn) gave A3G deaminase inactive, NTR1 agonist 51.2, AHR act inactive and APOBEC3A inh inactive.
C=C(C)CC(c1ccccc1)N(C(C)=O)c1ccco1 (stereo not drawn) was read as A3G deaminase inactive, NTR1 agonist inactive, AHR act inactive and APOBEC3A inh inactive.
